Measurements published in PubChem BioAssay (Tox21).
“And” between values parts separate entries of the source, which are not always exact repeats. Identical values can stand only once. Inconclusive results are not listed. More than one record can exist for a structure, and the calls need not agree. The source made the active and inactive calls. Unless noted, the call rests on the fitted dose curve; in most records, active means well fitted curve in the direction sought with a large enough effect in the repeat runs; inconclusive means weak or mixed curves; inactive means no such curve, though single readings can be large; an effect the other way counts as inactive or inconclusive.

Tests used:
[1] = target: Retinoic acid receptor RXR-alpha (Homo sapiens) (UniProt P19793); assay: qHTS assay to identify small molecule agonists of the RXR signaling pathway (AID 1159527; calls by dose curve; further: nearly all actives have a fitted effect of over 35% in size)
Outline: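 GeneBLAzer RXR-alpha-UAS-bla HEK 293T cells in medium with 2% charcoal-stripped FBS, pre-incubated 5 hr at 37 C, then exposed to compounds 16 hr. Beta-lactamase reporter read by FRET substrate, 2 hr room temperature, 460/530 nm emission.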

[2] = qHTS assay to identify small molecule agonists of the RXR signaling pathway - cell viability counter screen (AID 1159529); further: nearly all actives have a fitted effect of over 50% in size; further: potency means the concentration at half of the fitted maximal effect; on activity change, negative = cytotoxicity: series mostly up to about 77 µM
Outline: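 RXR-alpha-UAS-bla HEK 293T cells in medium with 2% charcoal-stripped FBS were preincubated 5 hr, then exposed to compounds for 16 hr at 37 C. Viability was read as CellTiter-Glo luminescence after 30 min at room temperature.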

[3] = qHTS assay to identify small molecule antagonists of the retinoid acid receptor (RAR) signaling pathway - cell viability counter screen (AID 1159551); further: nearly all actives have a fitted effect of over 35% in size
Outline: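 In this counter screen, the RARE-luciferase line C3RL4 was exposed for 6 h at 37 C and 5% CO2 to compounds with retinol at 1 uM final. Cellular ATP, read by luminescence, served as the viability measure.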

[4] = qHTS assay to identify small molecule antagonists of the retinoic acid receptor (RAR) signaling pathway (AID 1159552; further: nearly all actives have a fitted effect of over 50% in size)
Outline: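 RARE-luc C3RL4 cells; cpds + 1 uM (final) retinol, 6 hr, 37 C/5% CO2; luciferase reagent, 30 min RT, luminescence readout. Inhibitors of retinol-driven signal scored.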

[5] = qHTS assay to identify small molecule agonists of the retinoic acid receptor (RAR) signaling pathway (AID 1159553); further: potency means the concentration at half of the fitted maximal effect
Outline: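 In this cell-based screen, 1,000 C3RL4 cells per well were cultured overnight, dosed with test chemicals in DMSO for 6 hr, and assessed for RARE luciferase luminescence.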

[6] = qHTS assay to identify small molecule antagonists of the estrogen related receptor (ERR) signaling pathway from Tox21 library - cell viability counter screen (AID 1224834); further: nearly all actives have a fitted effect of over 30% in size; further: potency means the concentration at half of the fitted maximal effect
Outline: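 Counter screen run in ERR cells (2,000 cells/well): cells pre-incubated 6 h, then treated with compounds for 17.5 h at 37 C. Fluorescence was read 30 min after CellTiter-Fluor addition.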

[7] = target: Luciferin 4-monooxygenase (Photinus pyralis) (UniProt P08659); assay: qHTS assay to identify small molecule inhibitors of firefly luciferase (AID 1224835); further: nearly all actives have a fitted effect of over 25% in size; further: potency means the concentration at half of the fitted maximal effect; on activity change, negative = inhibition: series mostly up to about 120 µM
Outline: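 Inhibition of purified Photinus luciferase is measured by luminescence. Substrate levels (D-luciferin, ATP) sit at their KM values. Each compound is tested in a concentration series.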

[8] = qHTS assay to identify small molecule agonists of the constitutive androstane receptor (CAR) signaling pathway - cell viability counter screen (AID 1224836); further: nearly all actives have a fitted effect of over 45% in size; further: potency means the concentration at half of the fitted maximal effect; on viability change, negative = cytotoxic: series mostly up to about 92 µM
Outline: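 HepG2 cells stably carrying hCAR and a CYP2B6-2.2kb reporter were plated 4 h, then given compounds at 15 concentrations plus PK11195 (final 0.75 uM). After 23 h at 37 C, viability was read by CellTiter-Fluor fluorescence.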

[9] = qHTS assay to identify small molecule antagonists of the constitutive androstane receptor (CAR) signaling pathway - cell viability counter screen (AID 1224837); further: nearly all actives have a fitted effect of over 45% in size; further: potency means the concentration at half of the fitted maximal effect; on activity change, negative = cytotoxicity: series mostly up to about 92 µM
Outline: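 CITCO at 50 nM final was added alongside compounds (15 concentrations) to double-stable hCAR/CYP2B6-2.2kb HepG2 cells. Following 23 hr at 37 C, cell viability was quantified by CellTiter-Fluor fluorescence intensity.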

[10] = target: Nuclear receptor subfamily 1 group I member 3 (Homo sapiens) (UniProt Q14994); assay: qHTS assay to identify small molecule antagonists of the constitutive androstane receptor (CAR) signaling pathway (AID 1224838); further: nearly all actives have a fitted effect of over 40% in size
Outline: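 Inhibition of CITCO-driven (50 nM final) CYP2B6 reporter expression is measured in HepG2 cells stably carrying hCAR. Fifteen compound concentrations are applied for 24 h at 37 C, followed by luciferase luminescence.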

[11] = target: Nuclear receptor subfamily 1 group I member 3 (Homo sapiens) (UniProt Q14994); assay: qHTS assay to identify small molecule agonists of the constitutive androstane receptor (CAR) signaling pathway (AID 1224839); further: nearly all actives have a fitted effect of over 15% in size; further: potency means the concentration at half of the fitted maximal effect; on activation: series mostly up to about 92 µM
Outline: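 HepG2 cells stably expressing hCAR and a CYP2B6-2.2kb luciferase reporter were treated with compounds at 15 concentrations plus 0.75 uM PK11195 (final) for 24 h at 37 C; luminescence was read after ONE-Glo addition.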

[12] = qHTS assay to identify small molecule antagonists of the estrogen related receptor signaling pathway with the pleiotropic PPARgamma coactivator (PGC) from Tox21 10K library - cell viability counter screen (AID 1224840; active means well fitted cell-killing curve with a large enough effect in the repeat runs, not every such curve was filed as active; further: nearly all actives have a fitted effect of over 40% in size; further: potency means the concentration at half of the fitted maximal effect)
Outline: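 Readout: fluorescence intensity from CellTiter-Fluor after 30 min at 37 C/5% CO2. Preceded by 17.5 h treatment of PGC/ERR cells with DMSO-dissolved compounds, added 6 h post-seeding.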

[13] = qHTS assay to identify small molecule antagonists of the estrogen related receptor (ERR) signaling pathway - cell viability counter screen (AID 1224818); further: series mostly up to about 46 µM
Outline: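 Viability of ERR cells, CellTiter-Fluor fluorescence; 17.5 h compound exposure at 37 C, DMSO vehicle; 30 min reagent incubation at 37 C/5% CO2.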

[14] = qHTS assay to identify small molecule antagonists of the estrogen related receptor signaling pathway with the pleiotropic PPARgamma coactivator (PGC) cell viability counter screen (AID 1224822; further: series mostly up to about 46 µM)
Outline: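 17.5 h compound treatment of PGC/ERR cells at 37 C; readout CellTiter-Fluor fluorescence; run alongside the PGC/ERR antagonist screen to flag cytotoxic compounds.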

[15] = qHTS assay to identify small molecule antagonists of the estrogen related receptor signaling pathway with the pleiotropic PPARgamma coactivator (PGC) from Tox21 10K library (AID 1224841; call rule not given here; further: actives are mostly falling curves and most rising ones were filed inactive; nearly all actives have a fitted effect of over 50% in size; further: potency means the concentration at half of the fitted maximal effect; on activity, negative = inhibition: series mostly up to about 92 µM)
Outline: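 One-Glo luminescence, measured after half an hour at room temperature, quantified reporter output of PGC/ERR cells. These had been plated at 2,000 per well, incubated 6 h, dosed with compounds in DMSO, then kept 18 h at 37 C.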

[16] = qHTS assay to identify small molecule agonists of the estrogen related receptor signaling pathway with the pleiotropic PPARgamma coactivator (PGC) from Tox21 10K library (AID 1224842); further: nearly all actives have a fitted effect of over 15% in size
Outline: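 Luminescence from One-Glo (30 min, room temperature) measured after PGC/ERR cells had 18 h at 37 C with pinned compound (23 nL in DMSO). Cells had been seeded at 2,000 per well and pre-incubated 6 h.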
On the % scale 0 is the no-effect control and ±100 the full control effect.

Chain of Nuclear receptor subfamily 1 group I member 3 (Homo sapiens) (Q14994 whole entry, looked up): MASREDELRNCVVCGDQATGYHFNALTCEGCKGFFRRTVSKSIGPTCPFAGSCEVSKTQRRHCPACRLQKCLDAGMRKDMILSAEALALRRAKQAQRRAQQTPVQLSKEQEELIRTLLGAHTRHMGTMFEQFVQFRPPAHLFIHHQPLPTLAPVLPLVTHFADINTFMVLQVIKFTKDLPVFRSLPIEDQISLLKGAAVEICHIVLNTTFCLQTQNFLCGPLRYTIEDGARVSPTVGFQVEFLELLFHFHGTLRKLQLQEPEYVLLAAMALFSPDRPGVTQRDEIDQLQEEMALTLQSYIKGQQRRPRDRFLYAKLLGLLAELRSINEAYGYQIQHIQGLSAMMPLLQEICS
Chain of Retinoic acid receptor RXR-alpha (Homo sapiens) (P19793 whole entry, looked up): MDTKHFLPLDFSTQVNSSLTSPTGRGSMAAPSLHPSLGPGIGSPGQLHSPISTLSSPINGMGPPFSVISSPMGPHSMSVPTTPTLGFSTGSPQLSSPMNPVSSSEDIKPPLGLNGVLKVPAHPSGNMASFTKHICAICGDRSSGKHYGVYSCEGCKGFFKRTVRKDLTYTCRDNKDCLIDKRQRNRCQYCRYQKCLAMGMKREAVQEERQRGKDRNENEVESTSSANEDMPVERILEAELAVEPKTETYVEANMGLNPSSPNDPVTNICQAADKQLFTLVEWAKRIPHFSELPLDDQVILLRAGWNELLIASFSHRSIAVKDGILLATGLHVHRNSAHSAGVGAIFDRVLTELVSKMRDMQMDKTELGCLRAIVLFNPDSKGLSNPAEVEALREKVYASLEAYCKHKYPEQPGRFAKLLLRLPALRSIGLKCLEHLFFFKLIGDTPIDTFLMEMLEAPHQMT
Chain of Luciferin 4-monooxygenase (Photinus pyralis) (P08659 whole entry, looked up): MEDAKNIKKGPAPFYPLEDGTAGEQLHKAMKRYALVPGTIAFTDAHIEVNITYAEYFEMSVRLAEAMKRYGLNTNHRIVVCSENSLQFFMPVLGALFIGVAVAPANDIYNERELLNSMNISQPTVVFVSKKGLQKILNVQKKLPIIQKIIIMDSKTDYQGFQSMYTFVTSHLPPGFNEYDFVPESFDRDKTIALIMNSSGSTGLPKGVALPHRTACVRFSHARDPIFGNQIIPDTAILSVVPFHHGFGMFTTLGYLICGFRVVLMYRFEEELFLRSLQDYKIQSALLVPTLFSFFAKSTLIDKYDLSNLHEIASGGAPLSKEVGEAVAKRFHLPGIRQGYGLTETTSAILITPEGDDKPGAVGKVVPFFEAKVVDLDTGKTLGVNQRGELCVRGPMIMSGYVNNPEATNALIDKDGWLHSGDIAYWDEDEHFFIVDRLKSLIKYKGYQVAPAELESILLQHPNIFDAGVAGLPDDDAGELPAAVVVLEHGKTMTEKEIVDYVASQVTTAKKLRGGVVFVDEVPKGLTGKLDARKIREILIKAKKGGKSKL

CCCCCCCCCCCCCCC[C@H](O)[C@@H](N)CO
inactive: Potency [1] | Potency [2] | Potency [3] | Potency [4] | Potency [5] | Potency [6] | Potency [7] | Potency [8] | Potency [9] | Potency [10] | Potency [11] | Potency [12]

CC1CN(c2cc3c(cc2F)c(=O)c(C(=O)O)cn3-c2ccc(F)cc2F)CCN1 (stereo not given)
inactive: activation [1] -0.207% [at 6.98 µM] | activity change, negative = cytotoxicity [2] -4.54% [at 6.97 µM] | activity change, negative = cytotoxicity [3] 0.772% [at 8.39 µM] | viability change, negative = cytotoxic [6] 4.3% [at 8.39 µM] | activity change, negative = inhibition [7] 1.15% [at 10.5 µM] | activity change, negative = cytotoxicity [9] 6.26% [at 8.39 µM] | activity, negative = inhibition [10] 9.29% [at 8.39 µM] | activation [11] -1.5% [at 8.39 µM] | viability change, negative = cytotoxic [12] 0.948% [at 8.39 µM]

CCC1(C)CC(=O)NC1=O (stereo not given)
inactive: Potency [1] | Potency [2] | outcome [13] | outcome [14] | Potency [6] | Potency [7] | Potency [9] | Potency [12]

CCOCCn1c(C2CCN(CCc3ccc(C(C)(C)C(=O)O)cc3)CC2)nc2ccccc21
inactive: Potency [1] | Potency [2] | Potency [3] | Potency [6] | Potency [7] | Potency [9] | Potency [12]

O=S1OCCO1
inactive: Potency [1] | Potency [2] | Potency [3] | Potency [6] | Potency [7] | Potency [8] | Potency [9] | Potency [12] | Potency [15]

CC(CCO)CCc1ccccc1 (stereo not given)
inactive: Potency [1] | Potency [2] | Potency [3] | Potency [6] | Potency [7] | Potency [8] | Potency [9] | Potency [12]

CC(=N\O)/C(C)=N/O
inactive: Potency [1] | Potency [2] | Potency [5] | Potency [6] | Potency [7] | Potency [8] | Potency [9] | Potency [10] | Potency [11] | Potency [12]

CC1=C(C=O)C(C)(C)CCC1
inactive: Potency [1] | Potency [2] | Potency [3] | Potency [6] | Potency [8] | Potency [9] | Potency [10] | Potency [11] | Potency [12]

CCC(=O)OC/C=C/c1ccccc1
inactive: Potency [1] | Potency [2] | Potency [6] | Potency [8] | Potency [9] | Potency [10] | Potency [11] | Potency [12]

COc1ccccc1N=Nc1c(S(=O)(=O)O)cc2cc(S(=O)(=O)O)cc(NC(C)=O)c2c1O
active: Potency [6] 25.7 µM | Potency [7] 29.8 µM | Potency [8] 25.7 µM | Potency [9] 25.7 µM | Potency [12] 25.7 µM
inactive: Potency [1] | Potency [2] | Potency [4] | Potency [5] | Potency [11] | Potency [16]

O=S(=O)(c1ccccc1)c1ccc(Cl)cc1
inactive: Potency [1] | Potency [2] | Potency [3] | Potency [6] | Potency [7] | Potency [8] | Potency [9] | Potency [12]

Cc1nc2ccccc2s1
active: Potency [15] 48.9 µM
inactive: Potency [1] | Potency [2] | Potency [4] | Potency [5] | Potency [6] | Potency [9] | Potency [11] | Potency [16]

CCCCN(CCCC)CCCOC(=O)c1ccc(N)cc1
active: Potency [11] 26.6 µM
inactive: Potency [1] | Potency [3] | Potency [4] | Potency [5] | Potency [6] | Potency [7] | Potency [8] | Potency [9] | Potency [10] | Potency [12]

O=C(C(=O)c1ccccc1)c1ccccc1
inactive: Potency [1] | Potency [2] | Potency [3] | Potency [6] | Potency [7] | Potency [8] | Potency [9] | Potency [10] | Potency [15] | Potency [16]

CC[C@@H]([C@H](C)O)n1ncn(-c2ccc(N3CCN(c4ccc(OC[C@@H]5CO[C@@](Cn6cncn6)(c6ccc(F)cc6F)C5)cc4)CC3)cc2)c1=O
active: Potency [2] 4.77 µM | Potency [6] 9.44 µM
inactive: Potency [1] | Potency [5] | Potency [7] | Potency [10] | Potency [11]

CC(=O)OCC(=O)[C@@]12OC(C)(C)O[C@@H]1C[C@H]1[C@@H]3C[C@H](F)C4=CC(=O)C=C[C@]4(C)[C@@]3(F)[C@@H](O)C[C@@]12C
inactive: Potency [1] | Potency [2] | Potency [3] | Potency [6] | Potency [7] | Potency [9] | Potency [10]

CCC(C(=O)OCCN(CC)CC)c1ccccc1 (stereo not given)
inactive: Potency [1] | Potency [2] | Potency [4] | Potency [5] | Potency [6] | Potency [7] | Potency [8] | Potency [9] | Potency [10] | Potency [11] | Potency [12]

CCCCCCCCCOC(C)=O
inactive: Potency [1] | Potency [2] | Potency [3] | Potency [6] | Potency [7] | Potency [8] | Potency [9] | Potency [11] | Potency [12]

c1cnc2c(n1)CCCC2
inactive: Potency [1] | Potency [2] | Potency [4] | Potency [5] | Potency [6] | Potency [8] | Potency [9] | Potency [11] | Potency [12] | Potency [15] | Potency [16]

Cn1c(=O)c2c(ncn2CC(=O)O)n(C)c1=O
inactive: Potency [1] | Potency [2] | Potency [3] | Potency [6] | Potency [7] | Potency [8] | Potency [9] | Potency [12]

OC(CCCN1CCCCC1)(c1ccccc1)c1ccccc1
inactive: Potency [1] | Potency [2] | Potency [3] | Potency [6] | Potency [7] | Potency [8] | Potency [9] | Potency [11] | Potency [12] | Potency [15] | Potency [16]

O=[N+]([O-])c1cccc(S(=O)(=O)NCCNS(=O)(=O)c2cccc([N+](=O)[O-])c2)c1
inactive: Potency [1] | Potency [2] | Potency [3] | Potency [6] | Potency [9] | Potency [11] | Potency [12] | Potency [15] | Potency [16]

CN1Cc2cc(C(=O)N3CCC(C4CCNCC4)CC3)ccc2N[C@@H](CC(=O)O)C1=O
inactive: Potency [1] | Potency [2] | Potency [3] | Potency [6] | Potency [7] | Potency [8] | Potency [9] | Potency [11] | Potency [15] | Potency [16]

Cc1oncc1C(=O)Nc1ccc(C(F)(F)F)cc1
inactive: Potency [1] | Potency [4] | outcome [13] | outcome [14] | Potency [6] | Potency [8] | Potency [9] | Potency [10] | Potency [12]
43.6 µM (active) and inactive: Potency [2]
active: Potency [5] 3.06 µM and 2.98 µM | Potency [7] 39.9 µM | Potency [11] 770 nM and 1.06 µM
